Measurements as given in ChEMBL document CHEMBL1201862, “PubChem BioAssay data set” (2004).
The whole screen tested about 400,000 compounds, of which about 1,900 (0.47%) were called active. About 14% were inconclusive and are not listed. The rule behind the calls is not given here. Shown is part of a subset that was picked to be rich in actives.

What follows are molecules tested against Ataxin-2 (Homo sapiens) (UniProt Q99700) (assay: qHTS for Inhibitors of ATXN expression.).
Type: functional

Sequence of Ataxin-2 (Homo sapiens) (Q99700 whole entry): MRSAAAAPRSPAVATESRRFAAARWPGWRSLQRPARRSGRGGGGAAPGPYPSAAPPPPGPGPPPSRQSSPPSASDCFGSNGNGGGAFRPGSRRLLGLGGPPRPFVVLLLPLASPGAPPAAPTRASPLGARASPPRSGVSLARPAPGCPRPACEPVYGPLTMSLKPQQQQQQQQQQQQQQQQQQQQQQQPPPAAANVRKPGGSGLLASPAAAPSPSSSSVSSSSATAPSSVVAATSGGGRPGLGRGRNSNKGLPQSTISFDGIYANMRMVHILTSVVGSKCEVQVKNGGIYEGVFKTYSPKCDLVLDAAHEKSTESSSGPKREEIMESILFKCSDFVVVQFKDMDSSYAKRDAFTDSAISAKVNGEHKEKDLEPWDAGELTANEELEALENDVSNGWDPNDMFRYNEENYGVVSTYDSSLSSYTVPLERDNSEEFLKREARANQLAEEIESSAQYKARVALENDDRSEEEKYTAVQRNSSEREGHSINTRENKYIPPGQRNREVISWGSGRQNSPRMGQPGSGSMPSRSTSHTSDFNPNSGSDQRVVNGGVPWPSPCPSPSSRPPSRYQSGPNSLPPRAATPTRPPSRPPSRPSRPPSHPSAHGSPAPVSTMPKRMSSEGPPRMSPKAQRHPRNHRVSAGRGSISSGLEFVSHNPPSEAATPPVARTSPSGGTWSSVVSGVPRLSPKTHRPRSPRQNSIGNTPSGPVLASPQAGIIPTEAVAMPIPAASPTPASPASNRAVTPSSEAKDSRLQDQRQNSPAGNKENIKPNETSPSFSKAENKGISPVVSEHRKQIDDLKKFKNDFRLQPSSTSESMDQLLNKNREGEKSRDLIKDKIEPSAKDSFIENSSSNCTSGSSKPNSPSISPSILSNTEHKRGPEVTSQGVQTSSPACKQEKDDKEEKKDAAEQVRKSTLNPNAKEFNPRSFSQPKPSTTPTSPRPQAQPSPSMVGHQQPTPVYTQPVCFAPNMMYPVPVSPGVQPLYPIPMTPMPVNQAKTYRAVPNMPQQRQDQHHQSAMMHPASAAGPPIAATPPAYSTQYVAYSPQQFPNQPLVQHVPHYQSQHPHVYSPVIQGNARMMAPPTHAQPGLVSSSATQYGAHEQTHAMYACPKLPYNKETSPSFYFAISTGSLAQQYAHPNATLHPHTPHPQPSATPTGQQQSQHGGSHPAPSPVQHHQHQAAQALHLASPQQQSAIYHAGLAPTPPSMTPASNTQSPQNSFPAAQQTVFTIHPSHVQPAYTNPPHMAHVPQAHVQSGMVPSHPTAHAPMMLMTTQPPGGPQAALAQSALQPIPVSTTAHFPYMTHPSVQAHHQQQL

SMILES	Potency
CCCCn1c(N)c(C(=O)NCCN2CCOCC2)c2nc3ccccc3nc21	inactive
O=c1cc(C(F)(F)F)c2cc3c4c(c2o1)CCCN4CCC3	inactive
COc1ccc(-c2nc(CN3C(=O)CN=C(c4ccccc4)c4cc(Cl)ccc43)c(C)o2)cc1	35.5 µM (active)
O=C1NC(=O)N(Cc2ccccc2)C(=O)/C1=C/NNC(=O)c1ccncc1	inactive
CCCCn1c(N)c(C(=O)OCCOC)c2nc3ccccc3nc21	inactive
O=C1CN=C(c2ccccc2)c2cc(Cl)ccc2N1Cc1ccc(Cl)cc1	28.2 µM (active)
CC(C)Sc1nc2[nH]cnc(N)c-2n1	inactive
Cc1cc(N(CCCl)CCCl)ccc1C=Cc1ccncn1	inactive
CN1CCc2cc3c(cc2[C@@H]1O)OCO3	inactive
COCCCn1c(N)c(C(=O)NCc2ccco2)c2nc3ccccc3nc21	inactive
CC(C)OCC(O)CN1CC2C[C@@H](C1)Cn1c2cccc1=O (stereo partly drawn)	inactive
COc1ccccc1OCCCn1cc(C=O)c2ccccc21	inactive
COC(=O)Cn1cc(C=C2C(=O)N(C)C(=O)N(C)C2=O)c2ccccc21	inactive
CCCCCN1C(=O)c2cc(OC)ccc2[C@@]2(C(=O)OCC)Cc3cc(OC)ccc3[C@@H]12	11.2 µM (active)
Cc1cccc(N2C(=O)NC(=O)/C(=C/c3cc4c(cc3[N+](=O)[O-])OCO4)C2=O)c1	inactive
COc1cccc(C(c2nnnn2Cc2ccccc2)N2CCC3(CC2)C(=O)NCN3c2ccccc2)c1OC (stereo not drawn)	39.8 µM (active)
CCCN1CCc2cccc3c2[C@H]1Cc1ccc(O)c(O)c1-3	35.5 µM (active)
Cc1nc2ccc(N3CCN(C)CC3)cc2nc1C	inactive
C=C1C(=O)O[C@@H]2C[C@@H](C)[C@@H]3C=CC(=O)[C@@]3(C)[C@@H](OC(=O)CC(=O)O[C@H]3[C@@H]4C(=C)C(=O)O[C@@H]4C[C@@H](C)[C@@H]4C=CC(=O)[C@]43C)[C@H]12	0.562 µM (active)
CC1(C)OC(c2ccccc2)=C/C(=C/C=C2C(=O)NC(=O)NC2=O)O1	inactive
CCCCn1nnnc1C(c1cccs1)N1CCC2(CC1)C(=O)NCN2c1ccccc1 (stereo not drawn)	31.6 µM (active)
CCOC(=O)[C@]12Cc3cc(C)ccc3[C@H]1N(C(C)C)C(=O)c1ccccc12	11.2 µM (active)
CC/C(=C(\c1ccc(O)cc1)c1ccc(OCCN(C)C)cc1)c1ccccc1	39.8 µM (active)
O=[N+]([O-])c1ccc(N2CCOCC2)c2c1no[n+]2[O-]	3.98 µM (active)

SMILES	Potency
O=C(c1ccccc1)C(CN1CCCC1)c1ccccc1 (stereo not drawn)	25.1 µM (active)
Nc1ccc2c(c1)Cc1cc([N+](=O)[O-])ccc1-2	inactive
O=C(Nc1c(Cl)cccc1Cl)Oc1cccc2cccnc12	inactive
CCCCCC[C@H]1C(=O)O[C@H](C)[C@H](NC(=O)c2cccc(NC=O)c2O)C(=O)O[C@@H](C)[C@H]1OC(=O)CC(C)C	inactive
CCCCN1C(=O)NC(=O)/C(=C(O)\C=C\c2c[nH]c3ccccc23)C1=O	inactive
Cc1cccc(OP(N)(=O)Oc2cccc(C)c2)c1	inactive
Clc1cccc(N2Cc3cc(-c4ccccc4)ccc3-n3nncc3C2)c1	39.8 µM (active)
O=C1NCN(c2ccccc2)C12CCN(C(c1cccs1)c1nnnn1Cc1ccccc1)CC2 (stereo not drawn)	39.8 µM (active)
CCCCN1C(=O)/C(=C/NNC(=O)c2ccncc2)C(=O)NC1=S	inactive
CCOc1ccc(N2C(=O)NC(=O)/C(=C\c3ccccc3[N+](=O)[O-])C2=O)cc1	inactive
O=c1ccc2cc(OC3O[C@H](CO)[C@@H](O)[C@H](O)[C@H]3O)c(O)cc2o1 (stereo partly drawn)	inactive
Nc1ccc2c3c(cccc13)-c1ccccc1-2	inactive
CSCCC(c1nnnn1C1CCCCC1)N1CCC2(CC1)C(=O)NCN2c1ccccc1 (stereo not drawn)	39.8 µM (active)
Cc1ccccc1CN1Cc2cnnn2-c2ccccc2C1C#N (stereo not drawn)	17.8 µM (active)
Cc1ccnc(NS(=O)(=O)c2ccc(NC=C3C(=O)N(C)C(=O)N(C)C3=O)cc2)n1	inactive
COc1cc(Cl)ccc1Nc1ncc(C(=O)N2CCN(c3ccccc3OC)CC2)c2ccccc12	inactive
CC[n+]1c(C=CN(C)c2ccccc2)sc2ccc(Cl)cc21	17.8 µM (active)
CCOP(=O)(OCC)c1nc(-c2ccc(F)cc2)oc1NCc1ccccc1	inactive
CCc1nc2ccc(N3CCN(C)CC3)cc2nc1CC	inactive
Nc1c(C(=O)NCc2ccco2)c2nc3ccccc3nc2n1Cc1ccccc1	inactive
Cc1cccc(-c2noc(-c3ccc4c(c3)OCO4)n2)c1	inactive
Cc1ccc(C(=O)N[C@@H](C)CN2C3=NC[C@H](Cc4ccccc4)N3C[C@H]2Cc2ccc(O)cc2)cc1Br	22.4 µM (active)
COP(=O)(OC)c1nc(-c2cccc3ccccc23)oc1N1CCCCC1	inactive
Nc1ccc2ccc3cccc[n+]3c2c1	inactive
